# Experimental data as given in PubChem BioAssay (NCI).
# The panel holds about 83,000 compounds, 20% with a hit somewhere; the sample as a whole holds those more often.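 Values shown are percent growth following 48 h exposure of cells in 96-well plates to a single concentration of compound; below 10 was considered active.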 Unmarked numbers belong to inactive results. Calls of active or inactive are those of the source.
# Assays:
# Assay in all cases: NCI-60 one-dose screen, 48 h (100 = growth as untreated, 0 = no growth, -100 = all killed)
# Conditions in all cases: 10 µM unless noted
# NCI-H23 lung = test system: NCI-H23 lung
# NCI-H226 lung = test system: NCI-H226 lung
# NCI-H322M lung = test system: NCI-H322M lung
# HOP-62 NSCLC = test system: HOP-62 NSCLC
# NCI-H460 lung = test system: NCI-H460 lung
# HOP-92 NSCLC = test system: HOP-92 NSCLC
# NCI-H522 lung = test system: NCI-H522 lung
# A549/ATCC NSCLC = test system: A549/ATCC NSCLC
# 786-0 renal = test system: 786-0 renal
# COLO 205 colon = test system: COLO 205 colon
# DU-145 prostate = test system: DU-145 prostate
# K-562 leukemia = test system: K-562 leukemia
# MALME-3M melanoma = test system: MALME-3M melanoma
# MDA-MB-231 breast = test system: MDA-MB-231 breast
# RXF 393 renal = test system: RXF 393 renal
# SF-268 CNS = test system: SF-268 CNS
# SF-295 CNS = test system: SF-295 CNS
# SF-539 CNS = test system: SF-539 CNS
# UACC-257 melanoma = test system: UACC-257 melanoma
# M14 melanoma = test system: M14 melanoma
SMILES,growth (NCI-H23 lung),growth (NCI-H226 lung),growth (NCI-H322M lung),growth (HOP-62 NSCLC),growth (NCI-H460 lung),growth (HOP-92 NSCLC),growth (NCI-H522 lung),growth (A549/ATCC NSCLC),growth (786-0 renal),growth (COLO 205 colon),growth (DU-145 prostate),growth (K-562 leukemia),growth (MALME-3M melanoma),growth (MDA-MB-231 breast),growth (RXF 393 renal),growth (SF-268 CNS),growth (SF-295 CNS),growth (SF-539 CNS),growth (UACC-257 melanoma),growth (M14 melanoma)
COc1cc(-c2nc(SCCC(C)C)nc(Nc3ccccc3)c2C#N)cc(OC)c1OC,97.1%,101%,103%,114%,101%,86.8%,80.6%,91.5%,91.7%,99.1%,97.1%,93.7%,104%,59.8%,114%,95.9%,100%,96.2%,107%,100%
CCN(CC)CCCC(C)Nc1c2ccc(C)cc2nc2ccc(OC)cc12 (stereo not given),41.8%,42.4%,10.9%,45%,-44.3% (active),40.8%,51.1%,14.7%,33%,-40.4% (active),4.05% (active),4.22% (active),53.3%,41.9%,23.7%,39.4%,8.67% (active),10.2%,-76% (active),-10.2% (active)
COc1ccc(NCc2cn(-c3ccc(C(=O)O)cc3)nc2-c2ccc(C(=O)O)cc2)cc1C(F)(F)F,99.8%,98.5%,89.1%,96.6%,100%,66.6%,97.8%,99.8%,90.4%,111%,96.3%,111%,77.9%,81.8%,89.8%,99.3%,97.2%,86.7%,100%,96.9%
C=C(CC(=O)OC)C(C)=O,105%,104%,119%,98.7%,111%,112%,101%,114%,106%,116%,107%,106%,128%,94.8%,112%,106%,106%,120%,118%,119%
C=C(C)[C@@H]1CC[C@]2(C)[C@H](CC=C3[C@@H]4[C@@H](C)[C@H](C)CC[C@]4(C(N)=O)CC[C@]32C)[C@@]1(C)CCC#N,6.47% [100 µM] (active),-22.2% [100 µM] (active),0.378% [100 µM] (active),-1.03% [100 µM] (active),-38.4% [100 µM] (active),-37.7% [100 µM] (active),-6.12% [100 µM] (active),9.82% [100 µM] (active),-36.5% [100 µM] (active),-78.9% [100 µM] (active),-0.419% [100 µM] (active),7.42% [100 µM] (active),-65.5% [100 µM] (active),-55.4% [100 µM] (active),-72.2% [100 µM] (active),15.2% [100 µM],5.51% [100 µM] (active),-63.1% [100 µM] (active),-11.4% [100 µM] (active),-3.77% [100 µM] (active)
c1ccc(-c2nc(N3CCCNCC3)c3nc(-c4ccccc4)oc3n2)cc1,22.3%,49.9%,93.7%,78.2%,-50.1% (active),42.4%,26.4%,-38.8% (active),67%,-79.2% (active),-18.4% (active),0.76% (active),76.9%,-3.19% (active),27.1%,52%,96.2%,76.3%,100%,95.7%
